WRN helicase inh = inhibitors of human WRN helicase; WRN helicase unwinding, fluorescent forked duplex, kinetic; Q14191; Potency, µM (series often up to 114 µM), inactives show top-dose activity change, negative = inhibition, usual class: inhibitors; 360,000 compounds, 0.46% hits; AID 651768; note: potency is the fitted concentration of half-maximal effect; nearly all actives have a fitted effect of over 55% in size
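Fluorescence dequenching readout, ex 525 nm/em 598 nm, kinetic mode: forked duplex DNA (100 nM final) with adjacent fluorophore and quencher unwound by WRN (20 nM final) with 2 mM ATP. Compound preincubation 15 min, room temperature.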
PLK1 PBD inh = blocks phosphopeptide binding to human PLK1 polo-box domain | P53350 | Potency, µM, for inactives: max response, negative = inhibition, most hits filed as inhibitors | Plk1 PBD binding of FITC phosphopeptide, fluorescence polarization | AID 720504 | 360,000 compounds, 2.8% hits; note: potency is the fitted concentration of half-maximal effect; series mostly up to about 57 µM; nearly all actives have a fitted effect of over 65% in size
Target sequence (P53350 whole entry, looked up, the tested form may be a part): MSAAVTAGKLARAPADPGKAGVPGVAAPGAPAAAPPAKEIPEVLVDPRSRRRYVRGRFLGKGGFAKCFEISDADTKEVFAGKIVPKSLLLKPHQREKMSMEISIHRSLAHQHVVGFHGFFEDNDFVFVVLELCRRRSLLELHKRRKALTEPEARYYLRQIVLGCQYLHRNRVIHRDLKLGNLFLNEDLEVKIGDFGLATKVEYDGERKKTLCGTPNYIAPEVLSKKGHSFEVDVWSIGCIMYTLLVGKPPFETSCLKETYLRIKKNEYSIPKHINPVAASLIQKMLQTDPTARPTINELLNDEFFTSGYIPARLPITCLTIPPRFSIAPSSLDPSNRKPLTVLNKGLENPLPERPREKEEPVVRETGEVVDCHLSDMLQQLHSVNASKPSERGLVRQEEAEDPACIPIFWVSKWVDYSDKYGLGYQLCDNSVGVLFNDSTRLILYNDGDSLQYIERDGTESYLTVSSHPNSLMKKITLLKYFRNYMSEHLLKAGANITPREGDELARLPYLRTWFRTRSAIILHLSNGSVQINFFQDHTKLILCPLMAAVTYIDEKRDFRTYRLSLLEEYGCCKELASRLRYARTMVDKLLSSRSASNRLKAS
USP2a block = inhibitors of human ubiquitin-specific protease USP2a. Potency, µM (series often up to 38.3 µM), for the others: at the top dose activity change, negative = inhibition, usual class: inhibitors. O75604. 330,000 compounds, 0.01% hits. AID 463254. USP2 core, Ub-CHOP2 coupled fluorogenic reporter, 485/531;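 note: potency is the fitted concentration of half-maximal effect; plate controls were DMSO wells for no effect and full inhibition by NEM control for full effect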
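Cell-free coupled assay: 10nM USP2 core preincubated 30min RT with compound in Tris-HCl pH 8.0/CaCl2/CHAPS buffer, then 25nM Ub-CHOP2 and 25nM reporter substrate; fluorescence (Ex 485/Em 531) read after 60min RT, normalized to NEM inhibition, concentration-response curves fitted.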
USP1-UAF1 inh = inhibitors of human USP1/UAF1 deubiquitinase | Potency, µM (series often up to 57.1 µM), for the others: top-dose activity change, negative = inhibition, usual class: inhibitors | AID 743255 | 390,000 compounds, 0.23% hits | recombinant USP1/UAF1, Ub-Rhodamine cleavage fluorescence; note: potency is the fitted concentration of half-maximal effect; nearly all actives have a fitted effect of over 60% in size
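1 nM enzyme complex + cpd, 15 min RT; start with Ub-Rho 150nM final; kinetic fluorescence ex 480/em 540, 6 reads q60 s. Buffer 50mM HEPES pH 7.8, 0.5mM EDTA, 0.1 mg/ml BSA, 1mM TCEP, 0.01% Tween-20.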
PI5P4K alpha inh = inhibitors of human PI5P4K alpha | PI5P4Kalpha enzyme, ADP-Glo luminescence, 60 min; active compounds read low | max response, % | 330,000 compounds, 1.2% hits | AID 652105; active = max response of -50% or lower; inconclusive = between -30% and -50%; inactive = -30% or higher; note: value at the top dose of about 77 µM
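qHTS, 1536-well: enzyme/substrate mix, compound by pin tool, 5 microM ATP final; RT 60 min; ADP-Glo reagents 1 (45 min) then 2 (30 min); luminescence.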
Numbers without * were called inactive. Only some compounds are listed: those with a hit (about 3.3% of all), similar ones and a draw of the others. Unless noted, calls come from the whole dose curve; as a rule, active = well fitted curve in the direction sought with a large enough effect; inconclusive = small, poorly fitted or top-dose-only effect, or another doubt; inactive = no such curve, though single readings can be large; an effect the other way counts as inactive or inconclusive. Unless noted, % is set by controls: 0 for no effect and ±100 for the full control effect.

Results for CCCSc1cc(NCCOC(=O)CCC)c([N+](=O)[O-])c2nonc12 ?
WRN helicase inh: -15%; PLK1 PBD inh: 17µM*; USP2a block: 3%; USP1-UAF1 inh: -19%; PI5P4K alpha inh: 3

What do the screens show for `N#Cc1c(N)sc(=S)c2c1CCCCC2`?
WRN helicase inh: 20µM*; PLK1 PBD inh: 21µM*; USP2a block: 8%; USP1-UAF1 inh: inconclusive; PI5P4K alpha inh: -91*

What do the screens show for `CCN1/C(=C/C=C/c2sc3ccccc3[n+]2CC)Sc2ccccc21`?
WRN helicase inh: 40µM*; PLK1 PBD inh: 12%; USP2a block: -1%; USP1-UAF1 inh: inconclusive; PI5P4K alpha inh: -19

Results for CC(=O)Nc1cc(-c2cccc(C(=O)NCCN(C)C)c2)cn2c(-c3ccccc3)cnc12 ?
WRN helicase inh: inconclusive; PLK1 PBD inh: -13%; PI5P4K alpha inh: -2

What do the screens show for `CCn1c(=O)cc(OCC(=O)N(C)c2cc(Cl)ccc2C)c2ccccc21`?
USP1-UAF1 inh: -13%

How did COc1ccc(C(CC(=O)NCc2ccccc2Cl)N2Cc3ccccc3C2=O)cc1OC (stereo unspecified) do in these assays?
USP1-UAF1 inh: -19%

What do the screens show for `O=C(CSc1nc(-c2cccs2)nc2cc(=O)[nH]n12)Nc1cccc(C(F)(F)F)c1`?
USP1-UAF1 inh: -25%

How did Cc1c(C#N)c(N)nc(Cl)c1C#N do in these assays?
WRN helicase inh: -4%; PLK1 PBD inh: -12%; USP2a block: 0%; USP1-UAF1 inh: inconclusive; PI5P4K alpha inh: -14

How did CCCCCC(=O)NC(Cc1ccc(OC)c([N+](=O)[O-])c1)C(=O)O (stereo unspecified) do in these assays?
WRN helicase inh: 1%; PLK1 PBD inh: 21µM*; USP2a block: 0%; USP1-UAF1 inh: -16%; PI5P4K alpha inh: -22

Results for COCc1c(C(=O)OC)nnn1-c1ccc(C(F)(F)F)cc1[N+](=O)[O-] ?
WRN helicase inh: 2%; PLK1 PBD inh: 27µM*; USP2a block: -1%; USP1-UAF1 inh: -23%; PI5P4K alpha inh: -20

How did Cc1ccc2c(c1)c1ccc3c(c1n2C)C(=O)C=CC3=O do in these assays?
WRN helicase inh: -16%; PLK1 PBD inh: 19µM*; USP2a block: 6%; USP1-UAF1 inh: -22%; PI5P4K alpha inh: -74*

Results for O=C1CN(C(=O)N[C@@H](Cc2ccccc2)C(=O)N[C@@H](C(=O)O)c2ccccc2)c2ccccc2N1 ?
WRN helicase inh: -4%; PLK1 PBD inh: 24µM*; USP2a block: 2%; USP1-UAF1 inh: -12%; PI5P4K alpha inh: -10

What do the screens show for `Cc1cccc(N(C)c2cc(C)nc3nc(C)nn23)c1`?
WRN helicase inh: 4%; PLK1 PBD inh: 30µM*; USP2a block: 0%; USP1-UAF1 inh: -18%; PI5P4K alpha inh: 1

How did CCSc1n[nH]c2nc3c(c(=O)n12)C1(CCCCC1)Cc1ccccc1-3 do in these assays?
WRN helicase inh: 1%; PLK1 PBD inh: 13µM*; USP2a block: 2%; USP1-UAF1 inh: -24%; PI5P4K alpha inh: -7

How did CCN(CC)c1cc2c(cc1F)c(=O)c(S(=O)(=O)c1cccc(C)c1)cn2C do in these assays?
USP1-UAF1 inh: -2%

Results for CCCCOc1ccc(-c2c(C#N)c(N)[nH]c(=S)c2C#N)cc1 ?
WRN helicase inh: -4%; PLK1 PBD inh: inconclusive; USP2a block: 2%; USP1-UAF1 inh: -29%; PI5P4K alpha inh: -95*

How did COc1ccc(N2CCN(S(=O)(=O)c3cccc4nsnc34)CC2)cc1 do in these assays?
WRN helicase inh: -1%; PLK1 PBD inh: -2%; USP2a block: 0%; USP1-UAF1 inh: -10%

How did Cc1ccc(CNC(=O)CCC(=O)N2CC3CCCN3c3ccccc32)cc1 (stereo unspecified) do in these assays?
USP1-UAF1 inh: -4%

What do the screens show for `O=c1[nH]cnc2c1sc1nc(-c3ccccc3)c3c(c12)CCCC3`?
WRN helicase inh: 3%; PLK1 PBD inh: 0%; USP2a block: 1%; USP1-UAF1 inh: -18%; PI5P4K alpha inh: 0

Results for CC(=O)c1c(C)[nH]c(C(=O)N2CCCCCC2)c1C ?
WRN helicase inh: -1%; PLK1 PBD inh: 2.7µM*; USP2a block: 4%; USP1-UAF1 inh: 4%; PI5P4K alpha inh: inconclusive

How did CNS(=O)(=O)c1cn(CC(=O)N2CCN(c3ccccc3F)CC2)cc1S(=O)(=O)NC do in these assays?
USP1-UAF1 inh: -14%
